Measured values from article PMC5540273 (PLoS ONE, 2017).

How the values were obtained:
Conditions in all cases: concentration: 1 μM, replicates: in singlicate; n = 1
PAK2 = tested on: PAK2
PAK3 = tested on: PAK3
PAK4 = tested on: PAK4
PAK6 = tested on: PAK6
PAK7 = tested on: PAK7
PCTK1 = tested on: T1, PCTK1
T1 construct: gene CDK16

PCTK2 = tested on: T2, PCTK2
T2 construct: gene CDK17

PCTK3 = tested on: T3, PCTK3
T3 construct: gene CDK18

PDGFRA = tested on: PDGFRA
PDGFRB = tested on: PDGFRB
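Further: KINOMEscan kinase panel screen.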

| SMILES | %Inh (PAK2) | %Inh (PAK3) | %Inh (PAK4) | %Inh (PAK6) | %Inh (PAK7) | %Inh (PCTK1) | %Inh (PCTK2) | %Inh (PCTK3) | %Inh (PDGFRA) | %Inh (PDGFRB) |
| --- | --- | --- | --- | --- | --- | --- | --- | --- | --- | --- |
| CN(C)c1cc(-c2ccc3c(N)n[nH]c3c2)nc(N)n1 [GSK2219329] | 0% | 0% | 0% | 0% | 15% | 0% | 0% | 0% | 0% | 9% |
| COc1ccc(-c2coc3ccc(-c4nnc(SCc5cccc(C#N)c5)o4)cc23)cc1 | 34% | 0% | 14% | 19% | 15% | 0% | 0% | 2% | 20% | 10% |
| Cl.c1ccc(Cn2cnc3cc(Nc4ncnc5ccccc45)ccc32)cc1 [GW272142] | 0% | 0% | 0% | 58% | 9% | 0% | 0% | 29% | 0% | 6% |
| Nc1nc(N)c2nc(-c3ccccc3)[nH]c2n1 [SKF-12778] | 0% | 0% | 13% | 0% | 5% | 5% | 0% | 0% | 0% | 14% |
| COc1cc(Nc2nccc(N3CCC(NC(=O)C4COc5ccccc5O4)C3)n2)cc(OC)c1OC (stereo not shown) [GSK1379761] | 0% | 10% | 0% | 0% | 3% | 4% | 0% | 10% | 1% | 45% |
| Cc1ccc(-c2ccc3c(ccc4sc5c(c43)NC[C@@H](C)N=C5N(C)C)n2)cn1 | 0% | 0% | 0% | 0% | 10% | 0% | 0% | 9% | 0% | 0% |
| CN1C(=O)C(Nc2cc(Cl)c(O)c(Cl)c2)=C(c2ccc(Cl)cc2)C1=O [SB-404321] | 2% | 0% | 34% | 0% | 5% | 0% | 5% | 0% | 0% | 0% |
| Fc1cccc(CSc2nnc(-c3ccc4c(c3)CCO4)o2)c1 | 62% | 19% | 23% | 35% | 5% | 18% | 1% | 0% | 26% | 0% |
| COc1cc(Nc2ccnc3ccc(C(F)(F)F)cc23)cc(OC)c1OC [GW577382] | 0% | 31% | 4% | 0% | 7% | 0% | 0% | 7% | 0% | 36% |
| CCn1c(-c2nonc2N)nc2ccccc21 [SB-693162/GW549034] | 27% | 0% | 0% | 11% | 11% | 4% | 0% | 16% | 41% | 0% |
| CCS(=O)c1ccc(-c2coc3ccc(-c4nnc(C)o4)cc23)cc1 (stereo not shown) | 0% | 33% | 0% | 20% | 0% | 0% | 0% | 2% | 0% | 0% |
| CCC(=O)c1c(-c2ccccc2)c2cc(Cl)ccc2c(=O)n1Cc1cc(S(C)(=O)=O)n(CCC(C)(C)O)n1 | 8% | 21% | 6% | 0% | 2% | 29% | 21% | 13% | 0% | 0% |
| COC(=O)c1c(-c2ccccc2)c2cc(Br)ccc2c(=O)n1Cc1ccc(NC(=O)CCC(=O)O)cc1 | 17% | 0% | 2% | 18% | 2% | 15% | 7% | 0% | 16% | 57% |
| COc1ccc(-c2cc3c(C)nc(N)nc3n([C@H]3CC[C@H](OCCO)CC3)c2=O)cn1 | 1% | 0% | 0% | 0% | 0% | 0% | 3% | 0% | 0% | 1% |
| COc1cc2ncn(-c3cc(OCc4ccncc4Br)c(C(N)=O)s3)c2cc1OC [GW854278] | 14% | 0% | 8% | 12% | 16% | 0% | 14% | 5% | 39% | 58% |
| COc1cc2ncn(-c3cc(OCCCc4ccccc4)c(C(N)=O)s3)c2cc1OC [GSK205189] | 26% | 6% | 0% | 0% | 0% | 0% | 0% | 19% | 0% | 25% |
| O=c1cc(N2CCOCC2)nc2n(Cc3ccc(F)c(Cl)c3)ccn12 [GSK2297099] | 5% | 0% | 0% | 13% | 11% | 6% | 10% | 2% | 7% | 17% |

| SMILES | %Inh (PAK2) | %Inh (PAK3) | %Inh (PAK4) | %Inh (PAK6) | %Inh (PAK7) | %Inh (PCTK1) | %Inh (PCTK2) | %Inh (PCTK3) | %Inh (PDGFRA) | %Inh (PDGFRB) |
| --- | --- | --- | --- | --- | --- | --- | --- | --- | --- | --- |
| CCc1nc(-c2cccc(C)c2)c(-c2ccncc2)s1 | 16% | 0% | 15% | 3% | 0% | 0% | 1% | 2% | 0% | 70% |
| CCCC(=O)Nc1n[nH]c2ncc(-c3cccc4ccccc34)cc12 [SB-642057] | 5% | 0% | 0% | 0% | 0% | 27% | 35% | 34% | 0% | 12% |
| COc1cc2ncn(-c3cc(OCc4ccc(S(C)(=O)=O)cc4)c(C(N)=O)s3)c2cc1OC [GW869979] | 0% | 0% | 0% | 0% | 0% | 19% | 0% | 26% | 30% | 11% |
| Cc1ccc(Oc2ccc(Nc3ncnc4cc[nH]c34)cc2C)cn1 | 37% | 4% | 25% | 27% | 0% | 0% | 8% | 2% | 49% | 21% |
| CCS(=O)(=O)c1ccc(OC)c(Nc2ncc(-c3ccc(F)cc3)o2)c1.Cl [GW591947] | 13% | 0% | 0% | 0% | 14% | 4% | 0% | 16% | 0% | 24% |
| Cc1nnc(-c2ccc3ncn(-c4ccc(S(C)=O)cc4)c3c2)o1 (stereo not shown) | 14% | 0% | 2% | 4% | 2% | 0% | 0% | 14% | 17% | 30% |
| COc1cccc(C2=C(Nc3cccc(C(=O)O)c3)C(=O)NC2=O)c1 [SB-390770] | 0% | 25% | 0% | 0% | 0% | 0% | 0% | 0% | 3% | 0% |
| COc1cccc(-n2cnc3c(N)ncnc32)c1 [SKF-97416] | 53% | 0% | 18% | 18% | 1% | 15% | 0% | 6% | 42% | 4% |
| COc1cc(OC)cc(-c2cc3cnc(N)nc3nc2NC(=O)NC(C)(C)C)c1 | 0% | 0% | 0% | 0% | 9% | 0% | 0% | 0% | 0% | 0% |
| O=C(Nc1n[nH]c2nc(-c3ccccc3)c(Cl)cc12)C1CC1 [SB-734909] | 0% | 23% | 0% | 0% | 7% | 0% | 0% | 30% | 46% | 97% |
| C[C@@H]1CC[C@H](C(=O)NC2CCCCC2)CN1c1cc(-c2ccc3c(N)n[nH]c3c2)nc(N)n1 [GSK2291363] | 17% | 0% | 0% | 3% | 17% | 2% | 10% | 32% | 0% | 34% |
| O=C(Nc1n[nH]c2cc(-c3ccccc3F)ccc12)C1CC1 [SB-733371] | 0% | 0% | 0% | 0% | 9% | 0% | 9% | 0% | 16% | 46% |
| COC(=O)c1c(-c2ccccc2)c2cc(C)ccc2c(=O)n1Cc1ccccc1 | 20% | 1% | 0% | 10% | 0% | 0% | 0% | 0% | 42% | 90% |
| COc1cc2ncn(-c3cc(OCc4ccncc4)c(C(N)=O)s3)c2cc1OC [GSK336313] | 3% | 0% | 0% | 4% | 0% | 9% | 0% | 18% | 0% | 27% |
| Cc1nc(N(C)[C@H]2CN(C(=O)CC#N)CC[C@H]2C)c2cc[nH]c2n1 | 0% | 0% | 0% | 2% | 15% | 0% | 0% | 0% | 0% | 0% |
| Cl.NS(=O)(=O)c1cccc(Nc2cc(-c3ccc(F)cc3)n[nH]2)c1 [GW824645] | 26% | 0% | 0% | 4% | 0% | 0% | 13% | 5% | 75% | 96.1% |
| O=C(NCc1cccs1)c1cc(C(=O)c2c(Cl)cccc2Cl)c[nH]1 [GW823670] | 38% | 10% | 0% | 0% | 0% | 0% | 0% | 13% | 0% | 0% |
